In the supplement of paper PMC11732987, “Enantioselective OTUD7B fragment discovery through chemoproteomics screening and high-throughput optimisation” (Communications Chemistry, 2025):
A number with no mark means an inactive call.

Legend:
Test in all cases: log2 ratio of Biotin-Ahx-Ub-VS probe labelling (fragment/DMSO); higher = less target engagement (more negative = stronger competition), active = hit call of the paper (q ≤ 0.05, log2 ratio ≤ -1)
Settings in all cases: compound concentration: 200 uM; treatment time: 3 h
ALG13 = target: T1, ALG13 (UniProt Q9NP73)
T1 sequence (whole entry): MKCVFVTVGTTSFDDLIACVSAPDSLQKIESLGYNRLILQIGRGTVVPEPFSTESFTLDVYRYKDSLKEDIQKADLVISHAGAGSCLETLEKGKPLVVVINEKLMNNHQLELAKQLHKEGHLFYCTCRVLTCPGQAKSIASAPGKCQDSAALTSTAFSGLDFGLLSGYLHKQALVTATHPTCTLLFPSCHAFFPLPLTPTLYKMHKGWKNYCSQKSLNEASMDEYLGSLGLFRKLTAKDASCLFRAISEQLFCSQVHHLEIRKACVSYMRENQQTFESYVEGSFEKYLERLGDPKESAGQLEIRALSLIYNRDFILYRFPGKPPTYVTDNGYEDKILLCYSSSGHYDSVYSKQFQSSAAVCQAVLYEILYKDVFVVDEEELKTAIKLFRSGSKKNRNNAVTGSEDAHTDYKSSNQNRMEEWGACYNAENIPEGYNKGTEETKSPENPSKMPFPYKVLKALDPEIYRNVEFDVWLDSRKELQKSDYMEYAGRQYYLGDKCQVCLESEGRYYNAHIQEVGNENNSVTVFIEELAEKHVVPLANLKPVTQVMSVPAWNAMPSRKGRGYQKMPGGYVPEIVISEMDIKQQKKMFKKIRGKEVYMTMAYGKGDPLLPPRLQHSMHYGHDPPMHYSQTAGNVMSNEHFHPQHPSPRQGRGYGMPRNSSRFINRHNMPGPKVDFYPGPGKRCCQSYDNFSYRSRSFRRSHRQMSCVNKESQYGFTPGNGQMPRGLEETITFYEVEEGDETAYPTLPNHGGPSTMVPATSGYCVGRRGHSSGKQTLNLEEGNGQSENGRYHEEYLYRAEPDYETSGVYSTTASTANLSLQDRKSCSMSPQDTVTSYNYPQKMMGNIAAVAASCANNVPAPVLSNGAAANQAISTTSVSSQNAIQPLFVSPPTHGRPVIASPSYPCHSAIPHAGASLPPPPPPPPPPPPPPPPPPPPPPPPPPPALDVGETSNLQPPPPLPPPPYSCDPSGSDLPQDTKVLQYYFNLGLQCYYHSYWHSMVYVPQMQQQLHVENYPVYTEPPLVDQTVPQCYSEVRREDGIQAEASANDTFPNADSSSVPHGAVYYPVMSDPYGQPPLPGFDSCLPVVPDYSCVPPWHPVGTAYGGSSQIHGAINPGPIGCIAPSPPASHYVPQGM
Summary of the method: (§1)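 Fragment (200 µM) or vehicle was incubated for 3 h with triplicate HEK293T lysate samples of 495 µg, which were then treated with Biotin-Ahx-Ub-VS at 0.5 µM final for 1 h. Labelled DUBs were enriched on NeutrAvidin, digested with LysC and trypsin, and analysed by diaPASEF LC-MS/MS. Values are average log2 fragment/vehicle ratios from an unpaired t-test on global-median-normalised Spectronaut label-free quantities, using proteins with ≥2 unique peptides.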

ATXN3 = ATXN3 (UniProt P54252)
Summary of the method: as §1

BAP1 = target: T2, BAP1 (UniProt Q92560)
T2 sequence (whole entry): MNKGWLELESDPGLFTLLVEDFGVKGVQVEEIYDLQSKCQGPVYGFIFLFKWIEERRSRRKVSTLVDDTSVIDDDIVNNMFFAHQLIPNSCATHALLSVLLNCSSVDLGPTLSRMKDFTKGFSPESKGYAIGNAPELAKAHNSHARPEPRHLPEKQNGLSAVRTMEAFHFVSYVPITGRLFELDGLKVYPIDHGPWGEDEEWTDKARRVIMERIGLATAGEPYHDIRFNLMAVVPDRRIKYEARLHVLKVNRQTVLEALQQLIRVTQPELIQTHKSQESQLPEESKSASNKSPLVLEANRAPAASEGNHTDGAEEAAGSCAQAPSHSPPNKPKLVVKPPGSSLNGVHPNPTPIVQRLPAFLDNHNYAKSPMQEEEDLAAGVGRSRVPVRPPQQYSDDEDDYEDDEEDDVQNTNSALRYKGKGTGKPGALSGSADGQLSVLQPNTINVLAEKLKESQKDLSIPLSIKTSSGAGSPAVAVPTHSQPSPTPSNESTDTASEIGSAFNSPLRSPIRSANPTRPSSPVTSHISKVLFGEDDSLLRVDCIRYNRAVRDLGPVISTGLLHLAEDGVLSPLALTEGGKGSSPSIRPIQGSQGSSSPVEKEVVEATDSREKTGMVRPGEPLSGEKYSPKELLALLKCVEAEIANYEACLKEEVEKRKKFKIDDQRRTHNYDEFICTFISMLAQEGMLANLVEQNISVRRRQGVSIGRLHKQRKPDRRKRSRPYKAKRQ
Summary of the method: as §1

EIF3F = EIF3F (UniProt O00303)
Summary of the method: as §1

EIF3H = EIF3H (UniProt O15372)
Summary of the method: as §1

FAM105A = target: T3, FAM105A (UniProt Q9NUU6)
T3 sequence (whole entry): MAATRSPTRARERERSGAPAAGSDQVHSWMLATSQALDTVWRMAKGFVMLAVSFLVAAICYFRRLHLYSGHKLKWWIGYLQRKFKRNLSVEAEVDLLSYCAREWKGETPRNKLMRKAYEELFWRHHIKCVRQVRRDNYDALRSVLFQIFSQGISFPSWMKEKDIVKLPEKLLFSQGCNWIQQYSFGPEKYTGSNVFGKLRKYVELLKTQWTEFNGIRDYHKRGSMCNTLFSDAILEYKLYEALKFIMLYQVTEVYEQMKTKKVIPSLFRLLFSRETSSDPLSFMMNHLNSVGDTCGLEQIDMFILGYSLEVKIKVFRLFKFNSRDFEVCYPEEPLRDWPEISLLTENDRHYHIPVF
Summary of the method: as §1

OTUB1 = OTUB1 (UniProt Q96FW1)
Summary of the method: as §1

OTUD4 = target: T4, OTUD4 (UniProt Q01804)
T4 sequence (whole entry): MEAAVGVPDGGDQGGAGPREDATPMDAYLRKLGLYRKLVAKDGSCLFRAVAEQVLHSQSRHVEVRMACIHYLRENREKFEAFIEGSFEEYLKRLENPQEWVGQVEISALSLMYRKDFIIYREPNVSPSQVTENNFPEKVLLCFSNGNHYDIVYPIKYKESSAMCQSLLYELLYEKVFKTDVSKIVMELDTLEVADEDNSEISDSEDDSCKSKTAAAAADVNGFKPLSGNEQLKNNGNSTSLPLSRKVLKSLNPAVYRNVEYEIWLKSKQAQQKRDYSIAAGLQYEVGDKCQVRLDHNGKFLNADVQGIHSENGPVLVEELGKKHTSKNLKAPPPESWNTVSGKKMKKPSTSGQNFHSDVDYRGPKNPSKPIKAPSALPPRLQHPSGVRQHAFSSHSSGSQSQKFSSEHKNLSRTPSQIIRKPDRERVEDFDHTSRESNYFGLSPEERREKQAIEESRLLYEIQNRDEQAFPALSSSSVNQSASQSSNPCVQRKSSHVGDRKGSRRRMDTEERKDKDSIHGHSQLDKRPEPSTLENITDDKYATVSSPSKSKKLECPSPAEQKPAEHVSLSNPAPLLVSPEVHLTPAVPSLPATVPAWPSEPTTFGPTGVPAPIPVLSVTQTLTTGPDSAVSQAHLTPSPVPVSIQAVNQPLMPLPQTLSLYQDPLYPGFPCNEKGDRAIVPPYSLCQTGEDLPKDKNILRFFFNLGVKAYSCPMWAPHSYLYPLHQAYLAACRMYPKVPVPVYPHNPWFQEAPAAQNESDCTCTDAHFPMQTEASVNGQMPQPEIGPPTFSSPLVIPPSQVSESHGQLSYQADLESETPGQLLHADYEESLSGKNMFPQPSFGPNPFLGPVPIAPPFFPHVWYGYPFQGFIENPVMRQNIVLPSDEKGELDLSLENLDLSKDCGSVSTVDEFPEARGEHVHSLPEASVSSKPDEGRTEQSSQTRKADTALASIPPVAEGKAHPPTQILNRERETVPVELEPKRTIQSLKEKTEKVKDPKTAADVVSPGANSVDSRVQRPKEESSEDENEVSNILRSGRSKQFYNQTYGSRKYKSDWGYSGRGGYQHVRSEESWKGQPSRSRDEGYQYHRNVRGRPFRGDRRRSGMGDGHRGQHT
Summary of the method: as §1

OTUD5 = target: T5, OTUD5 (UniProt Q96G74)
T5 sequence (whole entry): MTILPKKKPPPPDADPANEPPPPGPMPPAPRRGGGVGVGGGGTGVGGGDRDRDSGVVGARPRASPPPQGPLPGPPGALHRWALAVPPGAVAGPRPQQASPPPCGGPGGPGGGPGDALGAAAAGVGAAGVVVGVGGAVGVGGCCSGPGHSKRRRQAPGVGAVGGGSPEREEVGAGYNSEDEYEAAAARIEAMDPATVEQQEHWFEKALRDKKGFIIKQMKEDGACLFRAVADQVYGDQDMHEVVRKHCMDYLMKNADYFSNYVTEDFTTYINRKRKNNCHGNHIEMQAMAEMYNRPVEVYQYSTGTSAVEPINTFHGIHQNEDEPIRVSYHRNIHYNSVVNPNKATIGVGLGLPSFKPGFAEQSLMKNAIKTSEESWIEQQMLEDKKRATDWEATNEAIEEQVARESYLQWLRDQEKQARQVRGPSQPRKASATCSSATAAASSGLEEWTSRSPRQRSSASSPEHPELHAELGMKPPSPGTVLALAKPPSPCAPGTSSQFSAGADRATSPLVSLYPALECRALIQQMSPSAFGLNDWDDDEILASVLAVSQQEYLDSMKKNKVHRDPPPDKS
Summary of the method: as §1

Sequence of OTUB1 (Q96FW1 whole entry): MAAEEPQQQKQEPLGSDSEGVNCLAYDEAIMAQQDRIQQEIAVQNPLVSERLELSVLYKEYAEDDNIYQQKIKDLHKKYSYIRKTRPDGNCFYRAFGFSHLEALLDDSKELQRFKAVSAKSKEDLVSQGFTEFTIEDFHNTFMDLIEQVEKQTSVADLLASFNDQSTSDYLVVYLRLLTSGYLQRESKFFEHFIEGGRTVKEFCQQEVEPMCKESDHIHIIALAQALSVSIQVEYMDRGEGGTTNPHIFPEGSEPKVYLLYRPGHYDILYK
Sequence of EIF3H (O15372 whole entry): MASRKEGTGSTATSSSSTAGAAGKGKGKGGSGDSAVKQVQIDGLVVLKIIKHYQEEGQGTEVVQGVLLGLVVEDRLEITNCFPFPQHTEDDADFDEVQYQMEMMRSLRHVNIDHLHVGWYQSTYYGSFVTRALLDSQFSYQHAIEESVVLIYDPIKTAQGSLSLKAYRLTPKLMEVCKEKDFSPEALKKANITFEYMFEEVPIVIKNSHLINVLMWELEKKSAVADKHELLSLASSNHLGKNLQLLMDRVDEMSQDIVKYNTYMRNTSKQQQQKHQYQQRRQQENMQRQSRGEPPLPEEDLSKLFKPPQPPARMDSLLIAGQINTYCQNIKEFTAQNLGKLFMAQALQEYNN
Sequence of ATXN3 (P54252 whole entry): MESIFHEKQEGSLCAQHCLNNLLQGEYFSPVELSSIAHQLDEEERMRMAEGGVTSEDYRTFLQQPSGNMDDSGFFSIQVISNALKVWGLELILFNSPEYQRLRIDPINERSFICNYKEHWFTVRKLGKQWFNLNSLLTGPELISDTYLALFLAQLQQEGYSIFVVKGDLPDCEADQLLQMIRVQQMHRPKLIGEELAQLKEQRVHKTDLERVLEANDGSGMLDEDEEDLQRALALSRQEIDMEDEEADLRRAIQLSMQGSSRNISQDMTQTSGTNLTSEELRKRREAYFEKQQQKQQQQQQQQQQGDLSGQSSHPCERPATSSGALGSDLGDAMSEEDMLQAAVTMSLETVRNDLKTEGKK
Sequence of EIF3F (O00303 whole entry): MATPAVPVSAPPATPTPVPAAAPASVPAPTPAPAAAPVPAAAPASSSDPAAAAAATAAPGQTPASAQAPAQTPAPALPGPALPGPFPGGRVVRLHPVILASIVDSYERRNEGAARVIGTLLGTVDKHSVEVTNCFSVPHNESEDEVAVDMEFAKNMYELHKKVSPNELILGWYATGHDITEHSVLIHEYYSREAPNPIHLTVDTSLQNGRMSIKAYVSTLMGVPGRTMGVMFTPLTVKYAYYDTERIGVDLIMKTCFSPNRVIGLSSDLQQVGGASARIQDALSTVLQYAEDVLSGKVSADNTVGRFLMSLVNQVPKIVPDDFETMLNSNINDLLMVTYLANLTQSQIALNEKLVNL

SMILES: O=C(CCl)NC1CCC(C(F)(F)F)CC1 (centres undefined)
- log2 ratio of Biotin-Ahx-Ub-VS probe labelling (ALG13): 0.187
- log2 ratio of Biotin-Ahx-Ub-VS probe labelling (ATXN3): -0.373
- log2 ratio of Biotin-Ahx-Ub-VS probe labelling (BAP1): -1.11 (active)
- log2 ratio of Biotin-Ahx-Ub-VS probe labelling (EIF3F): -0.798
- log2 ratio of Biotin-Ahx-Ub-VS probe labelling (EIF3H): -0.225
- log2 ratio of Biotin-Ahx-Ub-VS probe labelling (FAM105A): -0.0674
- log2 ratio of Biotin-Ahx-Ub-VS probe labelling (OTUB1): 0.207
- log2 ratio of Biotin-Ahx-Ub-VS probe labelling (OTUD4): -0.576
- log2 ratio of Biotin-Ahx-Ub-VS probe labelling (OTUD5): -0.288
